Test results reported in the supplement of paper PMC3334620.
In all, about 33,000 sequences were measured (“E-score (-0.5 to 0.5)”: median about -0.0014, highest 2% from about 0.25 on). The sample holds the highest values, similar sequences and a random draw of the others, so the mix is not that of the screen.

target: T1, Cad1 (UniProt P24813); test: PBM E-score (8-mer binding enrichment) (E-score (-0.5 to 0.5)); higher = stronger / more preferred TF binding; settings: protein concentration: 100 nM; construct: GST-full length
T1 sequence: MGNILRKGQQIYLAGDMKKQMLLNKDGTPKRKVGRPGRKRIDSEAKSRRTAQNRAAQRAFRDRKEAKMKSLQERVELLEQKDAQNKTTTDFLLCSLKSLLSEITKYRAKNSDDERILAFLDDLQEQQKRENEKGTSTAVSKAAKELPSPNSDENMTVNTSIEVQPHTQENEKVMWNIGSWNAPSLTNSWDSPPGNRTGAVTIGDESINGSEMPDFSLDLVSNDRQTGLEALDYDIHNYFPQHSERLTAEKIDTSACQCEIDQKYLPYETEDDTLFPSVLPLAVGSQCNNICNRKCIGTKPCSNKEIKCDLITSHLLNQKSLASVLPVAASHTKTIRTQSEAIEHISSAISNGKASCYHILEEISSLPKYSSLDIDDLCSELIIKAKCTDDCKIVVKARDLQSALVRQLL
Outline: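 E-scores (a modified Wilcoxon-Mann-Whitney statistic) were assigned by the Universal PBM Analysis Suite to every ungapped eight-base word pooled with its reverse complement. The input came from universal all-10-mer Agilent arrays made double-stranded by primer extension and probed with GST-tagged yeast transcription factors at about 100-200 nM. Fluorescent anti-GST detected bound protein, and masliner normalised the scans.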

Row | Sequence | PBM E-score
1 | CGAGGCGA | 0.0962
2 | GATACTGA | 0.14
3 | ATACGTAA | 0.2
4 | CTCAGGCA | 0.034
5 | GACCAAGC | 0.0511
6 | CTCCGCAG | 0.00742
7 | GGTAAGCA | 0.257
8 | ACAAACAG | 0.0175
9 | ATTTAATC | 0.285
10 | CAATCCTA | -0.015
11 | ACACGCGA | 0.143
12 | CACTAGTA | 0.0511
13 | AGCAATCC | -0.214
14 | AAGCCTCG | -0.00547
15 | GACAGCGC | 0.14
16 | ACATTCCG | 0.05
17 | ACGGATCA | 0.215
18 | AAGTCCTC | -0.0441
19 | AGCTCGCG | 0.262
20 | ACATGTAT | 0.204
21 | AAAGTCAT | 0.074
22 | TAATAACA | 0.15
23 | CCACACGC | 0.131
24 | AGCGCGGC | 0.0398
25 | GACGAAAC | 0.144

Row | Sequence | PBM E-score
26 | CCAATTGG | 0.263
27 | TAACGATA | 0.261
28 | CCAAAATA | 0.147
29 | AGGTAAAC | 0.105
30 | CCGGACTA | -0.0508
31 | CCGCGCGC | 0.144
32 | ATTACTCC | 0.0689
33 | CTGTTCGA | -0.08
34 | ACAGACAC | 0.122
35 | CGCATAGA | 0.0454
36 | AAGGCACA | -0.0665
37 | ATTTTATG | 0.255
38 | CCTAATAG | -0.0644
39 | CATATAAG | 0.00934
40 | ATTACACG | 0.0358
41 | ATGGCCAC | -0.21
42 | CCCCGGAG | -0.2
43 | AAGACAAG | 0.0865
44 | ACATCGAA | 0.169
45 | TAACAATA | 0.165
46 | GTAATCAA | 0.253
47 | CATGCATC | 0.148
48 | CCAATTGA | 0.0388
49 | ATGAATAG | 0.0469
50 | AGTCGACT | 0.287

Row | Sequence | PBM E-score
51 | ACGCACTG | -0.0467
52 | CACAAATG | -0.0179
53 | CTCTATAC | 0.0205
54 | CATGGAAA | 0.161
55 | CCTACCGC | -0.0896
56 | AATAGGGT | 0.0291
57 | TGACGTCA | 0.334
58 | GTCTCCTA | -0.194
59 | GACAAGCA | -0.021
60 | ATATAATA | 0.261
61 | CTTACAAC | 0.118
62 | ACCCTCTC | -0.183
63 | AGAACTAG | -0.146
64 | TCTAATAA | 0.0758
65 | CGCGCAGC | 0.103
66 | AATTATAC | 0.172
67 | ACACTAAA | 0.144
68 | ACACAGCC | 0.0823
69 | AGCTGACA | 0.192
70 | GTACTCAC | 0.158
71 | AAACCGCC | -0.0149
72 | AAACAATA | 0.251
73 | AATAGCGG | -0.0047
74 | GACGTATC | -0.107
75 | ATTTGTGC | 0.148

Row | Sequence | PBM E-score
76 | CACATGTA | 0.109
77 | ATGACTAA | 0.377
78 | GCTTACCC | 0.034
79 | AGCGCGCG | 0.311
80 | AAGTAACA | 0.0629
81 | ACTGCGCG | 0.0621
82 | AATCGCGC | 0.327
83 | AACCAATT | 0.297
84 | AGTAAGCG | 0.338
85 | CAAGCTTA | 0.159
86 | CGCGCACA | 0.257
87 | CTAAGCAG | -0.078
88 | CCGCGAAA | 0.0147
89 | AGCTCACT | -0.0157
90 | ATTTAATG | 0.213
91 | GCTTATTA | 0.369
92 | ACCGCGGA | 0.207
93 | ATTTCTCA | 0.0134
94 | ATTAATTC | 0.304
95 | ACAGACAA | 0.29
96 | GCATATCA | 0.278
97 | TTCGACAA | 0.0549
98 | GCGATCGA | 0.248
99 | TATTTTAA | 0.107
100 | ACGAATAA | -0.0279

Row | Sequence | PBM E-score
101 | ATAGAATC | -0.129
102 | ACAACCAG | 0.145
103 | CTGACATA | 0.205
104 | GTTACTCA | 0.182
105 | ACGCAGAC | 0.0915
106 | CCGCCCTA | -0.00222
107 | GATATATC | 0.211
108 | CATAAATA | 0.171
109 | GATACACC | 0.257
110 | AACAATAC | 0.135
111 | AAGTGGAA | -0.0197
112 | CCCCAAGG | -0.307
113 | AATAGCGC | 0.269
114 | AAGAAGCG | -0.184
115 | ATTATGTC | 0.181
116 | GATGACAC | 0.0339
117 | ATGACGTC | 0.0734
118 | ACGCGGCC | -0.0773
119 | ATGATATA | -0.027
120 | CAAATATG | 0.135
121 | GGTGCATA | 0.00671
122 | CTAGCTAG | 0.279
123 | ATAACAAA | 0.312
124 | ATTCGTTG | 0.258
125 | CTAATCCA | 0.131

Row | Sequence | PBM E-score
126 | ACAAATAG | 0.182
127 | CTCCACCA | -0.193
128 | AACCCCAT | -0.107
129 | AATCAGCC | 0.0909
130 | CTTATAAC | 0.177
131 | AATTTGGG | 0.0286
132 | CTTAGTCC | -0.0572
133 | CTTTACCA | 0.00321
134 | GCATTAAA | 0.103
135 | AAATCGGG | 0.0578
136 | ATATTTAA | 0.272
137 | AAGCAGAG | -0.111
138 | CACGCACG | -0.131
139 | CATACATA | 0.161
140 | ATACGTAT | 0.298
141 | AACCAATC | 0.0878
142 | GCCGCGGA | -0.00234
143 | CGCAACGA | -0.00619
144 | AGTAGCCA | -0.282
145 | ATGCTCCG | -0.114
146 | GTTGGTAA | 0.19
147 | AATTTGTA | 0.196
148 | AGTTTGGC | 0.109
149 | AAGTCATG | 0.0989
150 | GCAAGGCC | 0.0338

Row | Sequence | PBM E-score
151 | GATTTCTA | 0.123
152 | GTAAGGAC | -0.19
153 | GATAAATA | 0.123
154 | ACGCGCGA | 0.139
155 | CGTAACAC | 0.124
156 | ACACCCTG | -0.133
157 | GATTGTAC | -0.082
158 | AACCAAGC | 0.03
159 | GTTACATA | 0.253
160 | AATCCGAC | 0.00376
161 | ACTACTAT | 0.253
162 | AGACATAA | 0.0308
163 | GCGGAGAC | 0.267
164 | CACGCGAA | 0.0527
165 | TTACCTAA | 0.334
166 | AAGCTCGA | 0.263
167 | AAACGGAC | -0.00593
168 | GTCGGTAA | -0.116
169 | TCAGAGAA | -0.0244
170 | GCTTACCA | 0.255
171 | AATATAGG | 0.123
172 | AACGATAG | 0.0593
